We go through 25 molecules from PubChem BioAssay AID1347414 (National Center for Advancing Translational Sciences (NCATS), 2020).

Inconclusive results are not listed. Entries that show only a call come without a potency. Activity calls are given as the source filed them. Calls come from the whole dose curve; as a rule, active = well fitted inhibition curve with a large enough effect; inconclusive = small, poorly fitted or top-dose-only effect; inactive = no such curve, though single readings can be large or run the other way.
Potency is the fitted concentration of half-maximal effect.

This assay is described as follows: qHTS to identify inhibitors of the type 1 interferon - major histocompatibility complex class I in skeletal muscle: Secondary screen by immunofluorescence. Note: nearly all actives have a fitted effect of over 70% in size. Conditions: C25cl48 myoblasts, IFN-b induced HLA-ABC immunofluorescence, 24 h, Viability; series mostly up to 49.8 µM. Summed up:
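HLA-ABC immunofluorescence, with nuclear and cell-body stains, was quantified by laser scanning cytometry. Read-out followed 24 h of IFN-beta (4.0 ng/ml) stimulation of C25cl48 human myoblasts with compounds titrated 1:3 over 11 points from 50 uM, with ruxolitinib as inhibitor control.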
Background: Quantitative high-throughput screening tests each substance at several concentrations.
Turning to `Cc1cc2c(cc1CC(=O)c1sccc1S(=O)(=O)Nc1onc(C)c1Cl)OCO2`, the Potency result was “inactive”.
The value for `CC[C@@]1(O)C(=O)OCc2c1cc1n(c2=O)Cc2cc3cc(O)ccc3nc2-1` was “inactive”.
With `CC(C)c1cc(C(=O)N2Cc3ccc(CN4CCN(C)CC4)cc3C2)c(O)cc1O`, the Potency result was “inactive”.
The entry for `O=C1CN2Cc3c(ccc(Cl)c3Cl)N=C2N1` is “inactive”; for `C[C@H]1C[C@@H]2[C@H]([C@@H](O)C[C@@]3(C)[C@H]2CC[C@]3(O)C(=O)CO)[C@@]2(C)C=CC(=O)C=C12` it is “inactive”; for `CNC(=O)c1cc(Oc2ccc(NC(=O)Nc3cc(C(C)(C)C)nn3-c3ccc4ncccc4c3)c(F)c2)ccn1` it is “inactive”.
The entry for `O=C(NC1CCNCC1)c1[nH]ncc1NC(=O)c1c(Cl)cccc1Cl` is “inactive”; for `C[C@@H]1CCN(C(=O)CC#N)C[C@@H]1N(C)c1ncnc2[nH]ccc12` it is “inactive”; for `CCCCC(=O)OCC(=O)[C@H]1[C@H](C)C[C@H]2[C@@H]3C[C@H](F)C4=CC(=O)C=C[C@]4(C)[C@@]3(F)[C@@H](O)C[C@@]21C` it is “inactive”.
The entry for `CN(Cc1ccc(/C=C/C(=O)NO)cc1)CC12CC3CC(CC(C3)C1)C2` is “inactive”; for `CC(C)c1c(-c2ccccc2)nc2c(C#N)c[nH]n2c1=O` it is “inactive”; for `CC(=O)OCC(=O)[C@@]1(O)CC[C@H]2[C@@H]3CCC4=CC(=O)C=C[C@]4(C)[C@H]3[C@@H](O)C[C@@]21C` it is “inactive”.
Consider `Cc1cc(O)c(-c2ccc([C@@H](C)CN(C)C)cc2)c2c1[nH]c(=O)c1sccc12`, for which the Potency entry is “inactive”.
The entry for `CC(C)c1cnn2c(NCc3ccccc3)cc(N[C@@H](CO)[C@H](O)CO)nc12` is “inactive”; for `CC(C)C[C@H](NC(=O)[C@H](Cc1ccccc1)NC(=O)c1cnccn1)B(O)O` it is “inactive”; for `CCc1cc(C(N)=O)ccc1-n1nc(C(C)C)c2c(-n3cnc(-c4cnn(C)c4)c3)ccnc21` it is “inactive”.
The entry for `CC(=O)NCC(=O)N1[C@@H]2CC[C@H]1c1ccc(Nc3ncc(C(F)(F)F)c(NC4CCC4)n3)cc12` is “inactive”.
The value for `Nc1nc(Nc2ccc(S(N)(=O)=O)cc2)nn1C(=O)c1c(F)cccc1F` was “inactive”; that for `COc1ccc(-c2ccc3ncc4c(c3c2)n(-c2ccc(N3CCNCC3)c(C(F)(F)F)c2)c(=O)n4C)cn1` was 1020 nM (active).
Consider `CCCC(=O)O[C@]1(C(=O)CO)CC[C@H]2[C@@H]3CCC4=CC(=O)CC[C@]4(C)[C@H]3[C@@H](O)C[C@@]21C`, for which the Potency entry was “inactive”.
As for `Cc1nc(Nc2n[nH]c3c2CN(C(=O)N[C@H](CN(C)C)c2ccccc2)C3(C)C)c2sccc2n1`, the Potency entry is “inactive”.
Consider `CC(=O)OCC(=O)[C@@]12OC(C)(C)O[C@@H]1C[C@H]1[C@@H]3C[C@H](F)C4=CC(=O)C=C[C@]4(C)[C@@]3(F)[C@@H](O)C[C@@]12C`, for which the Potency entry is “inactive”.
The entry for `Cc1[nH]c2ccccc2c1CCNCc1ccc(/C=C/C(=O)NO)cc1` is “inactive”; for `C=CCNC1=C2C[C@@H](C)C[C@H](OC)[C@H](O)[C@@H](C)/C=C(\C)[C@H](OC(N)=O)[C@@H](OC)/C=C\C=C(/C)C(=O)NC(=CC1=O)C2=O` it is “inactive”; for `Fc1cccc(-n2cnc3c(NCc4nc5c(F)c(F)ccc5[nH]4)nc(N4CCOCC4)nc32)c1` it is “inactive”.
